Common to all, as to assay: NCI-60 one-dose screen, 48 h (100 = growth as untreated, 0 = no growth, -100 = all killed)
Common to all, as to settings: 10 µM unless noted

Test [1] has as its system DU-145 prostate.
Test [2] concerns K-562 leukemia.
The test system of test [3] is MALME-3M melanoma.
Test [4] concerns MDA-MB-231 breast.
Test [5] deals with RXF 393 renal.
The subject of test [6] is SF-268 CNS.
For test [7], the system named is SF-295 CNS.
In test [8] the test system is SF-539 CNS.
For test [9], the system named is UACC-257 melanoma.
Test [10] has as its system M14 melanoma.

About 83,000 compounds went through this panel and 20% of them were active in at least one assay; those are over-represented in the sample as a whole.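 Note: values are percent growth. 100 is the growth of untreated cells, values between 100 and 0 indicate rising inhibition; between -100 and 0 indicates cell death.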 A number with no mark means an inactive call. The source made the active and inactive calls. How the source made its calls: active means growth percent below 10; inactive means the rest.

Consider `O=c1nc2oc3ccc4ccccc4c3cc-2s1`, for which the growth in test [1] was 19%; in [2], 11.9%; in test [3], 45.2%; in test [4] it was 42.7%; in [5] it was -18.5% (active); in test [6], 40.8%. In addition, the growth in test [7] is 9.97% (active); in test [8], -25.1% (active); in [9] it was 51.6%; in test [10], -33.4% (active).

Take `COc1ccc(-c2cc(C(=O)N=Nc3c(O)[nH]c4ccc(Br)cc34)no2)cc1`: the growth in test [1] was 105%; in [2], 96.5%; in test [3] it was 92.4%; in test [4], 92.8%; in test [5] it was 107%; in [6] it was 99.4%. In addition, the growth was 103% in test [7], 95.9% in test [8], 112% in [9] and 98.9% in test [10].

For `O=C(Cc1ccccc1Nc1c(Cl)cccc1Cl)NN1C(=O)/C(=C/c2ccc(Br)cc2)SC1=S`, the growth was 109% in test [1]; 100% in [2]; 100% in test [3]; 103% in [4]; 111% in [5]; 96.8% in test [6]. Also, the growth in test [7] was 101%; in test [8] it was 93.6%; in test [9], 103%; in [10], 103%.

Regarding `CCn1c(Cc2ccccc2Nc2c(Cl)cccc2Cl)nnc1SCC(=O)NN1C(=O)/C(=C/c2cc(OC)c(O)c(OC)c2)SC1=S`, the growth in [1] was 48.8%; in test [2], 19.4%; in test [3], 40.4%; in [4], 60.9%; in test [5], 12.9%; in test [6], 36.4%. Moreover, the growth in test [7] is 23.5%; in test [8] it was 13%; in test [9], 63.7%; in test [10] it was 19.5%.

With `O=C1/C(=C/c2ccccc2)SC(=S)N1CCc1ccc(O)cc1`, the growth was 90.1% in test [1]; 90.9% in test [2]; 92.2% in test [3]; 87.3% in test [4]; 101% in test [5]; 85.3% in [6]. The growth in test [7] was 97%; in test [8] it was 90.1%; in [9] it was 98.9%; in test [10], 97.1%.

For `O=C(Nc1ccccc1Cl)c1ccc(NC2=C(Cl)C(=O)N(C3CCCCC3)C2=O)cc1`, the growth in test [1] is 28.8% [30 µM]; in test [2] it was 25.3% [30 µM]; in test [3], 80.6% [30 µM]; in test [4], 85.4% [30 µM]; in [5], -12.1% [30 µM] (active); in test [6], 60.5% [30 µM]. For the same molecule, the growth is 21.6% [30 µM] in test [7], 82% [30 µM] in test [8], 54.9% [30 µM] in [9] and 92.6% [30 µM] in [10].

Turning to `FC(F)(F)c1ccc(-c2cn3nc(-c4c[nH]c5ccc(Br)cc45)sc3n2)cc1`, the growth in test [1] was 107%; in test [2] it was 97.9%; in test [3], 90.4%; in test [4], 88%; in [5], 118%; in [6] it was 113%. The growth in test [7] is 95.2%; in [8], 101%; in test [9] it was 107%; in test [10] it was 101%.

Take `COc1ccc(/C=N/C2=C(C#N)C(c3ccc(N(C)C)cc3)c3ccc4ccccc4c3O2)cc1` (stereo not given): the growth in test [1] is 81.5%; in [2], 14.7%; in test [3], 72%; in test [4], 52.5%; in test [5], 67.2%; in test [6], 63.1%. Also, the growth was 39.1% in test [7], 51.8% in [8], 79.3% in test [9] and 44% in test [10].

Take `O=C1c2ccccc2C(=O)c2c1ccc1[nH]c(-c3cccs3)nc21`: the growth is 88.9% in test [1]; 80.7% in [2]; 81.9% in [3]; 70.9% in test [4]; 81% in test [5]; 87.6% in test [6]. The growth in test [7] is 120%; in test [8], 77.5%; in [9], 87.5%; in test [10], 106%.

Regarding `N#Cc1c(-c2ccc(Cl)cc2)nc(N/N=C/c2cccc(Br)c2)nc1N1CCOCC1`, the growth in [1] is 59.3%; in test [2] it was 12.6%; in test [3], 133%; in test [4] it was 103%; in test [5], 56.2%; in [6] it was 89.2%. Also, the growth was 91.5% in test [7], 78.8% in [8], 71.6% in [9] and 62.4% in test [10].

Consider `COc1cc2nc(N3CCCC3)nc(NCCc3ccccc3)c2cc1OC`, for which the growth is 37.6% in [1]; -19.3% (active) in [2]; 82.1% in test [3]; 59.3% in test [4]; 67.9% in [5]; 87.2% in test [6]. The growth was 80% in test [7], 86.1% in [8], 115% in [9] and 78.4% in test [10].

For the molecule `Cc1cc(C)nc(SC2=C(Nc3ccc(O)cc3)C(=O)N(Cc3ccccc3)C2=O)n1`, the growth in [1] is 96.8% [40 µM]; in test [2] it was 78.1% [40 µM]; in [3] it was 102% [40 µM]; in test [4], 80.7% [40 µM]; in test [5] it was 29.3% [40 µM]; in test [6], 74.6% [40 µM]. Moreover, the growth is 94.8% [40 µM] in [7], 94.2% [40 µM] in test [8], 88.1% [40 µM] in [9] and 105% [40 µM] in test [10].

With `CCC(=O)c1ccc(Cl)s1`, the growth was 111% in [1]; 109% in test [2]; 115% in test [3]; 106% in test [4]; 115% in test [5]; 94.8% in test [6]. The growth in test [7] is 113%; in [8], 114%; in test [9], 104%; in test [10] it was 103%.
